The text below walks through data of PubChem BioAssay (NCATS).

Values without a mark were called inactive. Inconclusive results are not listed. Activity calls are given as the source filed them. Unless noted, the call rests on the fitted dose curve; in most records, active means well fitted curve in either direction with a large enough effect (not every such curve was filed as active); inconclusive means small, poorly fitted or top-dose-only effect, or another doubt; inactive means flat fitted curve, though single readings scatter.

For experiment [1], the target named is Lysosomal acid glucosylceramidase (Homo sapiens) (UniProt P04062). Put plainly: Glucocerebrosidase-p2 (AID 348; in the data active means potency below about 10 µM; further: potency means the concentration at half of the fitted maximal effect). As to conditions: purified GBA, blue fluorogenic substrate, 40 min. Put shortly:
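Compounds titrated from 0.6 nM upwards against 0.2 nM enzyme in pH 5.9 citric acid/KH2PO4, taurocholate, tween-20; blue fluorogenic substrate 80 uM, 40 min room temperature, stopped and read Ex 365/Em 440 for AC50.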

Experiment [2] in a line: AP1 Signaling Pathway (AID 357).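 Further: ME-180 reporter cells stimulated with EGF at its EC50 level; on the % scale 0 is the no-effect control and ±100 the full control effect.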 As to conditions: ME-180 AP-1-bla reporter, EGF-induced, beta-lactamase ratio, 5 h; at 7.69 µM (top of the series) unless noted. Summed up: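 In this screen, ME-180 cells in Opti-MEM with 0.5% dialyzed FBS received EC50 EGF and compound titrations for 5 h. AP-1 reporter beta-lactamase was detected via CCF4 ratio, giving AC50 for positive and negative modulators.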

In experiment [3] the target is Cytochrome P450 1A2 (Homo sapiens) (UniProt P05177). Put plainly: p450-cyp1a2 (AID 410; calls by dose curve; further: potency means the concentration at half of the fitted maximal effect;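 on activity change, negative = inhibition: -100% = full effect of reference inhibitor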). As to conditions: recombinant CYP1A2, luciferin-ME demethylation, luminescence; series mostly up to 11.4 µM. Summed up:
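Human CYP1A2 (20nM) demethylated Luciferin-ME at its Km (100uM) in 100mM KPO4. After 10 min compound preincubation, NADPH regeneration ran the reaction 60 min at room temperature. Luciferin was read by luminescence, normalized to 57 uM furafylline.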

A short description of experiment [4]: NFAT Signaling Pathway (AID 444).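 Further: carbachol stimulus at about its EC50 of 1 µM final; on the % scale 0 is the no-effect control and ±100 the full control effect.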 As to conditions: Jurkat NFAT-bla M1, carbachol, beta-lactamase ratio, 5 h; at 7.69 µM (top of the series) unless noted. Put shortly: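 Jurkat cells carrying an NFAT-driven β-lactamase reporter and co-transfected muscarinic M1 receptor were treated with compound plus carbachol (1 uM final, an EC50 level) for 5 h at 37 °C. CCF4 loading followed for 1 h at RT; 460/530 nm ratio gave %activity.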

Experiment [5] is described as follows: Stat Signaling Pathway (AID 446).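 Further: ME-180 cervical cancer cells given 40 pM IL-6 alongside compound; SIE-controlled beta-lactamase reporter measured as 460/530 nm FRET emission ratio; on the % scale 0 is the no-effect control and ±100 the full control effect.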 As to conditions: ME-180 SIE beta-lactamase reporter, IL-6 stimulated, 5 h; at 7.69 µM (top of the series) unless noted. Put shortly:
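Reporter line: ME-180 cervical carcinoma, SIE-beta-lactamase. Treatment: compound with 40 pM IL-6, 5 hrs, 37 C, in low-serum OPTI-MEM with 10 mM HEPES pH 7.3. Detection: 460/530 nm fluorescence.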

The target in experiment [6] is Glucocorticoid receptor (Homo sapiens) (UniProt P04150). Put plainly: GR-GFP Redistribution (AID 450;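 active means compounds whose dose series gives a full or clear partial fitted curve of increased nuclear translocation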; further: potency means the concentration at half of the fitted maximal effect). The note with it: U2OS GR-GFP nuclear translocation, laser cytometry, 2 h.
Chain of Glucocorticoid receptor (Homo sapiens) (P04150 whole entry, looked up, the tested form may be a part): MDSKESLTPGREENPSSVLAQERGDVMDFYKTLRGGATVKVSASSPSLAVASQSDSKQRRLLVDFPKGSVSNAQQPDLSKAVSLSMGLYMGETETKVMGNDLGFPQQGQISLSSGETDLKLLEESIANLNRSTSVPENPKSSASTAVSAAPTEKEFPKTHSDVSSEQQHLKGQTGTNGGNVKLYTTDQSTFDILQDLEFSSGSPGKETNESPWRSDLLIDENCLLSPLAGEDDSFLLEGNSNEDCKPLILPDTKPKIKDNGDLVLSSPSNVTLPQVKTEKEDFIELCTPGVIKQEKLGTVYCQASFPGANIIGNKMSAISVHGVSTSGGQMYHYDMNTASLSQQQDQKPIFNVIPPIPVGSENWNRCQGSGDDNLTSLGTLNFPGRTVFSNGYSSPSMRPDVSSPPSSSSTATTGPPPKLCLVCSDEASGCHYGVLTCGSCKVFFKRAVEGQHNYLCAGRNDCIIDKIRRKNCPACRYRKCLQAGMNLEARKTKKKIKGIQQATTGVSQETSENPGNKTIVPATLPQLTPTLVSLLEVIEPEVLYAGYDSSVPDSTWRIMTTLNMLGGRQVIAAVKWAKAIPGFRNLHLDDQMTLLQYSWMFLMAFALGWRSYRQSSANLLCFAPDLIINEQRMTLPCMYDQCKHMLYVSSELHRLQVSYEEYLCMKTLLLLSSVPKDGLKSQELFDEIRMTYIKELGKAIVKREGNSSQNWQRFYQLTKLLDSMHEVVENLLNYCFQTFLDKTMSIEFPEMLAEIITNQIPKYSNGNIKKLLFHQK
Experiment [7] has the same target. Put plainly: GR-EFC Redistribution (AID 451; calls by dose curve; further: potency means the concentration at half of the fitted maximal effect). As to conditions: CHO-K1 GR-EFC translocation, beta-gal luminescence, 2 h. Put shortly: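 CHO-K1 cells stably expressing nuclear-localized β-gal enzyme acceptor and GR fused C-terminally to the enzyme donor fragment; ligand-driven nuclear translocation restores β-gal by complementation. Compounds titrated up to 46 uM final, 2 h at 37 °C; luminescence read.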

For experiment [8], the target named is Mitogen-activated protein kinase 10 (Mus musculus) (UniProt Q61831). The experiment in a line: JNK3 AlphaScreen Assay (AID 530).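 Further: kinase came from lysate of stimulated human HepG2 cells; signal reports phosphorylation of biotinylated GST-cJun 1-79 at Ser73 with 10 µM ATP; on the % scale 0 is the no-effect control and ±100 the full control effect.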 As to conditions: JNK3 lysate, c-Jun phosphorylation; series mostly up to 11.4 µM. Summed up:
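JNK3 came from HepG2 lysates pre-activated with IL-1beta and TNF-alpha and phosphorylated biotinylated GST-cJun (1-79) at 10 uM ATP, pH 7.6, room temperature. Compounds were titrated. AlphaScreen signal used anti-phospho-cJun (Ser73) antibody.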
(In general: In Alpha technology, singlet oxygen from a donor bead excites a nearby acceptor bead.)

The target of experiment [9] is 3',5'-cyclic-AMP phosphodiesterase 4B (Homo sapiens) (UniProt Q07343). The experiment in a line: qHTS Assay for Inhibitors of PDE-IV (AID 607; active means well fitted activation curve with a large enough effect in the main read-out, with a control signal flat, not every such curve was filed as active; further: % of control where 0% means no effect). As to conditions: HEK293 ACTOne CNG channel cells, membrane potential fluorescence; series mostly up to 22.9 µM. Summed up:
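Cell-based read-out of cAMP via a modified cyclic nucleotide-gated channel and membrane potential dye (535/590 nm) in HEK293 cells expressing PDE4 endogenously. Compounds tested up to 22.9 uM final; 100 uM RO 20-1724 reference.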
A general note: Quantitative high-throughput screening tests each substance at several concentrations.

Experiment [10] deals with Cytochrome P450 2C19 (Homo sapiens) (UniProt P33261). Put plainly: qHTS Assay for Inhibitors and Substrates of Cytochrome P450 2C19 (AID 899; active means well fitted inhibition curve with a large enough effect; further: nearly all actives have a fitted effect of over 60% in size; further: potency means the concentration at half of the fitted maximal effect). As to conditions: recombinant CYP2C19, luciferin-H EGE luminescence; series mostly up to 11.4 µM. Put shortly:
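Human CYP2C19 (5nM) with Luciferin-H EGE at 10uM (its KM) in 50mM KPO4 was preincubated with compound for 10 min at 37C. NADPH regeneration started a 60 min 37C reaction. Luciferin was read by luminescence, normalized to 57uM ketoconazole.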

Experiment [11] is described as follows: qHTS Assay for Identification of Small Molecule Agonists for Hypoxia Response Element Signaling Pathway (AID 914; active means well fitted activation curve with a large enough effect in the signal ratio, with a control signal flat, not every such curve was filed as active; the % refers to the signal ratio; further: % of control where 0% means no effect). As to conditions: ME-180 (cervical carcinoma) HRE-bla reporter, beta-lactamase ratio, CoCl2, 17 h; activation: active compounds read high. Put shortly:
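Reporter activity (beta-lactamase, CCF4 460nm/530nm ratio) in HRE-bla ME-180 cells is recorded after 17 h compound exposure with EC50 CoCl2 at 37 degrees Celsius. AC50 values come from titration data.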

Chain of Cytochrome P450 2C19 (Homo sapiens) (P33261 whole entry, looked up): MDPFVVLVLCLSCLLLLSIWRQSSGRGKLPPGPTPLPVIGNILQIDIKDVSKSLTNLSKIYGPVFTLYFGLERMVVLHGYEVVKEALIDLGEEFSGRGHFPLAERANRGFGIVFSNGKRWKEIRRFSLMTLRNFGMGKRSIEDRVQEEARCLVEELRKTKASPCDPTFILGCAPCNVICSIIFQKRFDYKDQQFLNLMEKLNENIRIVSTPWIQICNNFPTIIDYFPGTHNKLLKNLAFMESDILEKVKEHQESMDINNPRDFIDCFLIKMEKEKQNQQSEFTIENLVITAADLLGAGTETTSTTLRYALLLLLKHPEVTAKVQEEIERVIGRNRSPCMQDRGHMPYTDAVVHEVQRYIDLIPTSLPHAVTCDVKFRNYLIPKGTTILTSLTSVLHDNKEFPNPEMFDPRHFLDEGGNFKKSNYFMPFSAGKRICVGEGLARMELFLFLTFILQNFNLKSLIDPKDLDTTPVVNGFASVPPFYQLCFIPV
Chain of Cytochrome P450 1A2 (Homo sapiens) (P05177 whole entry, looked up): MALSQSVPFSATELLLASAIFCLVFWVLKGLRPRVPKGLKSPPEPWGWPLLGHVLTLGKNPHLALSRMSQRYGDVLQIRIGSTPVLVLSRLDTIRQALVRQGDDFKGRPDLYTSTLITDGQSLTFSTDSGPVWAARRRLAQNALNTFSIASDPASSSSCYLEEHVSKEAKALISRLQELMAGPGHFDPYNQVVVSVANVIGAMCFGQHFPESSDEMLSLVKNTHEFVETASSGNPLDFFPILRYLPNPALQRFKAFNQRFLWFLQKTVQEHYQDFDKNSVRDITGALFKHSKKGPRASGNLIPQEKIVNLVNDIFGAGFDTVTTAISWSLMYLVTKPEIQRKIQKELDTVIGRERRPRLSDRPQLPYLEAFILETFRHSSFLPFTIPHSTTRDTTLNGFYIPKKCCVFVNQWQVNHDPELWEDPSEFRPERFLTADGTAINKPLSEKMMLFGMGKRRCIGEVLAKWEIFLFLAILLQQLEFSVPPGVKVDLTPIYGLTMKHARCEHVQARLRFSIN
Chain of 3',5'-cyclic-AMP phosphodiesterase 4B (Homo sapiens) (Q07343 whole entry, looked up): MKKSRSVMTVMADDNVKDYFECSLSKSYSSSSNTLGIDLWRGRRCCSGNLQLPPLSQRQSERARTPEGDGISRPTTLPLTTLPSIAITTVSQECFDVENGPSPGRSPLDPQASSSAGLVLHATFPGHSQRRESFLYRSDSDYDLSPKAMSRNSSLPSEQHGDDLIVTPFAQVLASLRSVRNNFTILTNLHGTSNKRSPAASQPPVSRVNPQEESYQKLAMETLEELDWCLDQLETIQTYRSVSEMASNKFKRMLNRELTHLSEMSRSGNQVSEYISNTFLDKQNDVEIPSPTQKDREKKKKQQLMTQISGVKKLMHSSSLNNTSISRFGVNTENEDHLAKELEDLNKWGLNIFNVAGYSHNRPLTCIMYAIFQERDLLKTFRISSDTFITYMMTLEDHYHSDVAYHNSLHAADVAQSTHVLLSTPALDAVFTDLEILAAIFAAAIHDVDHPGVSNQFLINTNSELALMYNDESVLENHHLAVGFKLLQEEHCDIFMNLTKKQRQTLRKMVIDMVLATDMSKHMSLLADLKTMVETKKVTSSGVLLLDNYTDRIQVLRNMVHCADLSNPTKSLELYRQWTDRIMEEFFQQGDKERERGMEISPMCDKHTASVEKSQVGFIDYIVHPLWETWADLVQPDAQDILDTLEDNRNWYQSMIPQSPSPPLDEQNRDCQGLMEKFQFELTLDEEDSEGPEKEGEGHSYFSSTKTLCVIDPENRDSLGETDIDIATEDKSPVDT
Chain of Lysosomal acid glucosylceramidase (Homo sapiens) (P04062 whole entry, looked up): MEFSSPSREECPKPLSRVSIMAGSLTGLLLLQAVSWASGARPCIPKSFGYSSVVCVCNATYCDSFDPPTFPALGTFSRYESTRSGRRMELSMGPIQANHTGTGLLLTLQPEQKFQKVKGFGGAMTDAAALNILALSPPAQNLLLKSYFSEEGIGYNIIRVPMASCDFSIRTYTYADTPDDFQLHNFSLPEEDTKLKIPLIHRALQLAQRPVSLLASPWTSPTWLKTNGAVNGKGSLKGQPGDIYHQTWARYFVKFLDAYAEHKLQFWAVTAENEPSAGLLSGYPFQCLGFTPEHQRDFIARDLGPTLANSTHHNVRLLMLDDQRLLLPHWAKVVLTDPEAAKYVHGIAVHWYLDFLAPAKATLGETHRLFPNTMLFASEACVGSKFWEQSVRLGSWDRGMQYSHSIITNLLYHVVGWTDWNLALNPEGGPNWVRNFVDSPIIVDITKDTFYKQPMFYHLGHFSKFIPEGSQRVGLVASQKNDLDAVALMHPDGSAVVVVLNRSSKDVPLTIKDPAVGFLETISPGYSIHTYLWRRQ

With `Oc1ccccc1C(Sc1nc2ccccc2s1)Sc1nc2ccccc2s1`, the Potency in [1] is > 11.4 µM; in experiment [3] it was 1.26 µM (active); in experiment [6], > 46 µM; in [7], > 9.22 µM; in experiment [10] it was 3.16 µM (active). Moreover, the results for the activity change, negative = inhibition in [2] and in experiment [4] were 10.8% and 5.9%, respectively. In addition, the activity, negative = inhibition in experiment [5] was -11.5%. Also, the Potency entry in experiment [8] and in experiment [9] was “inactive” each time.
In the case of `CC(C)(C)COS(=O)OCC(C)(C)C`, the Potency was > 11.4 µM in experiment [1], > 46 µM in [6] and > 9.22 µM in experiment [7]. In addition, the figures for the activity change, negative = inhibition in experiment [2] and in experiment [4] were -7.58% and 3.4%, respectively. Besides, the Potency entry in experiment [3], in [8], in experiment [9] and in [10] was “inactive” throughout. Also, in experiment [5], the activity, negative = inhibition was 13.1%.
For `Cc1cn(CC[C@H](N)C(=O)O)c(=O)[nH]c1=O`, the Potency in experiment [1] was > 11.4 µM; in [6], > 46 µM; in experiment [7], > 9.22 µM. The activity change, negative = inhibition in [2] was 0.888%; in [4], -6.68%. Besides, the Potency result in experiment [3], in experiment [8], in experiment [9] and in experiment [10] was “inactive” throughout. Further, in experiment [5], the activity, negative = inhibition was 16.3%.
For the compound `S=c1c2[nH]cnc2ncn1CCSc1ncnc2nc[nH]c12`, the Potency in [1] was > 11.4 µM; in experiment [6] it was > 46 µM; in experiment [7] it was > 9.22 µM. Also, the activity change, negative = inhibition is -5.47% in experiment [2] and 23.1% in [4]. Besides, the Potency entry in experiment [3], in experiment [8], in experiment [9] and in [10] was “inactive” in each case. Besides, the activity, negative = inhibition in experiment [5] was 7.7%.
On to `Clc1ccc(-c2noc(CN3CCCCC3)n2)cc1`, for which the Potency in experiment [1] is > 11.4 µM; in [3], 0.631 µM (active); in experiment [6], > 46 µM; in experiment [7], > 9.22 µM; in experiment [10] it was 1.58 µM (active). In addition, the activity change, negative = inhibition in [2] was 1.13%; in [4], 2.07%. Also, the activity, negative = inhibition in [5] was -0.202%. In addition, the Potency result in experiment [8] and in experiment [9] was “inactive” each time.
In the case of `CC[C@@H]1CC(=O)N(SC[C@H](N)C(=O)O)C1=O`, the figures for the Potency in [1], in experiment [6] and in [7] were > 11.4 µM, > 46 µM and > 9.22 µM, respectively. The activity change, negative = inhibition in [2] was 1.56%; in experiment [4] it was 12.4%. Besides, the Potency entry in experiment [3], in experiment [8], in experiment [9] and in experiment [10] was “inactive” throughout. For the same compound, the activity, negative = inhibition in experiment [5] was 1.84%.
In the case of `Cn1c(=O)c2c(nc(Cc3ccccc3)n2CC(=O)O)n(C)c1=O`, the figures for the Potency in experiment [1], in [6] and in [7] were > 11.4 µM, > 46 µM and > 9.22 µM, respectively. Moreover, the activity change, negative = inhibition in experiment [2] was 6.03%; in experiment [3] it was -13.2% [at 2.29 µM]; in experiment [4] it was 0.0397%. Moreover, the activity, negative = inhibition in experiment [5] was 10.4%. Further, the Potency entry in [8], in experiment [9] and in experiment [10] was “inactive” each time.
For `O=C(O)[C@@H]1[C@@H](C(=O)Nc2ncccn2)[C@@H]2C=C[C@@H]1O2`, the values for the Potency in experiment [1], in experiment [6] and in [7] were > 11.4 µM, > 46 µM and > 9.22 µM, respectively. For the same compound, the figures for the activity change, negative = inhibition in experiment [2], in experiment [3] and in experiment [4] were -0.979%, -13.2% [at 2.29 µM] and 0.85%, respectively. Also, the activity, negative = inhibition in [5] was 9.29%. In addition, the Potency entry in experiment [8] and in experiment [9] was “inactive” each time. Further, the activation in experiment [11] is 18.9%.
In the case of `N=C(N)[C@H](N=Nc1ccccc1)C(N)=O`, the Potency in experiment [1] was > 11.4 µM; in [3], 0.794 µM (active); in experiment [6] it was > 46 µM; in [7], > 9.22 µM. Further, the values for the activity change, negative = inhibition in experiment [2] and in experiment [4] were 20.5% and 1.62%, respectively. Further, the activity, negative = inhibition in [5] is 1.3%. Moreover, the Potency entry in experiment [8] and in experiment [9] was “inactive” in each case. Moreover, the activation in experiment [11] is 1%.
Consider `NC(=O)C[C@H](N)C(N)=O`, for which the Potency in experiment [1] was > 11.4 µM; in [6], > 46 µM; in experiment [7] it was > 9.22 µM. Besides, the activity change, negative = inhibition was -1.63% in experiment [2] and 12.4% in [4]. Further, the Potency result in [3], in [8] and in [9] was “inactive” each time. For the same compound, in experiment [5], the activity, negative = inhibition is 2.81%. Moreover, the activation in experiment [11] is 9.57%.
For `O=S(=O)(O)CCCc1cccc2ccccc12`, the values for the Potency in [1], in experiment [6] and in [7] were > 11.4 µM, > 46 µM and > 9.22 µM, respectively. The values for the activity change, negative = inhibition in [2], in experiment [3] and in [4] were 3.46%, -16.7% [at 2.29 µM] and 3.52%, respectively. Further, in experiment [5], the activity, negative = inhibition was 1.1%. The Potency result in experiment [8] and in experiment [9] was “inactive” each time. In addition, the activation in [11] was -2.01%.
For the compound `O=C(C[C@@H](c1ccccc1)N1CCCCC1)c1ccccc1`, the Potency in [1] is > 11.4 µM; in [3] it was 1.26 µM (active); in experiment [6] it was > 46 µM; in experiment [7] it was > 9.22 µM; in experiment [10] it was 2.51 µM (active). The activity change, negative = inhibition in experiment [2] is 2.69%; in experiment [4], 5.6%. Also, in experiment [5], the activity, negative = inhibition is -14.9%. In addition, the Potency result in experiment [8] and in [9] was “inactive” in each case.
`COc1ccc(NC(=S)Nc2ccccc2)cc1`: the Potency in experiment [1] was > 11.4 µM; in experiment [3] it was 1.26 µM (active); in experiment [6], > 46 µM; in experiment [7], > 9.22 µM; in experiment [10], 2 µM (active). The figures for the activity change, negative = inhibition in [2] and in experiment [4] were 0.508% and 6.45%, respectively. Further, the activity, negative = inhibition in experiment [5] was 10.3%. Also, the Potency entry in [8] and in [9] was “inactive” in each case. Also, the activation in [11] was 8.18%.
Take `Cn1c([N+](=O)[O-])cnc1CN1CCN(CCO)CC1`: the Potency in experiment [1] is > 11.4 µM; in experiment [6] it was > 46 µM; in [7] it was > 9.22 µM. For the same compound, the figures for the activity change, negative = inhibition in experiment [2], in [3] and in [4] were 11%, 9.2% [at 2.29 µM] and 2.86%, respectively. Moreover, the activity, negative = inhibition in [5] was 10.3%. For the same compound, the Potency result in [8], in experiment [9] and in experiment [10] was “inactive” throughout.
